Among the data in PubChem BioAssay (NCATS) are outcome and Potency values, retold here.

In test [1] the target is Metallo-beta-lactamase type 2 (Klebsiella pneumoniae) (UniProt C7C422). Kind of test: qHTS to identify inhibitors of the New Delhi Metallo-beta-lactamase (NDM): assay validation screen against the NCATS LOPAC Collection (AID 1794843).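 Note: nitrocefin turnover by NDM-1 measured as 485 nm absorbance at plateau.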 The procedure, abridged: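 NDM-1 at 2 nM final in 50 mM HEPES pH 7.0, 1 uM ZnSO4, 0.01% Tween20, preincubated with LOPAC compounds pinned in DMSO; 50 uM nitrocefin (stock) added. Hydrolysis read as absorbance at 485 nm in the plateau phase.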
Sequence of Metallo-beta-lactamase type 2 (Klebsiella pneumoniae) (C7C422 whole entry, looked up): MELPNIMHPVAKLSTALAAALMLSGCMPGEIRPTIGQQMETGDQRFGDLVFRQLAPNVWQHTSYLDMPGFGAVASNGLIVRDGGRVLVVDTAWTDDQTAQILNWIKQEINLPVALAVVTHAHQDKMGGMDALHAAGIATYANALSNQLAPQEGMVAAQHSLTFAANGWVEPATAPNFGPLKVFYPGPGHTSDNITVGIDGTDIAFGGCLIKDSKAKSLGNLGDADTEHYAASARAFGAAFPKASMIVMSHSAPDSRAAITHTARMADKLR

In test [2] the target is Phospholipid hydroperoxide glutathione peroxidase GPX4 (Homo sapiens) (UniProt P36969). The test can be described thus: Primary qHTS Assay for Inhibitors of Recombinant Selenoprotein Glutathione Peroxidase 4 (GPX4) (AID 1845192). Note: nearly all actives have a fitted effect of over 65% in size. The procedure, abridged:
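GR-coupled readout: 100 nM GR, 1 mM GSH, 0.5 mM NADPH; NADPH fluorescence (ex 340/em 450 nm) read at t=0 and after 15 min RT. GPX4 200 nM, preincubated 30 min with compound; substrate 0.5 mM CHP.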
In general terms: In qHTS, concentration-response curves come from the screen itself.

Test [3] is described as follows: Quantitative High-Throughput drug screen in 47 multiple myeloma cell lines against the NCATS MIPE library collection: EJM_DSMZ cell viability assay (AID 1918926; note: nearly all actives have a fitted effect of over 30% in size). The procedure, abridged:
(§1)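 Myeloma cell lines, 500 cells per well, exposed to MIPE 4.0 library compounds for 48 h at 37C, 5% CO2. Viability from ATP by CellTiter-Glo luminescence; normalised to DMSO (100%) and media-only (0%) wells.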

Test [4] is described as follows: Quantitative High-Throughput drug screen in 47 multiple myeloma cell lines against the NCATS MIPE library collection: AMO1_DSMZ cell viability assay (AID 1918927; note: nearly all actives have a fitted effect of over 30% in size; note: potency is the fitted concentration of half-maximal effect). The procedure, abridged:
as §1

The nature of test [5]: Quantitative High-Throughput drug screen in 47 multiple myeloma cell lines against the NCATS MIPE library collection: ARD_JJKsccE7 cell viability assay (AID 1918929; note: potency is the fitted concentration of half-maximal effect). The procedure, abridged:
as §1

A short description of test [6]: Quantitative High-Throughput drug screen in 47 multiple myeloma cell lines against the NCATS MIPE library collection: Karpas620_DSMZ cell viability assay (AID 1918959). Note: nearly all actives have a fitted effect of over 30% in size. Note: potency is the fitted concentration of half-maximal effect. Put shortly: (§2)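 Viability readout: CellTiter-Glo luminescence following 5 min room-temperature incubation with reagent. Prior exposure: 48 h, 37C, humidified 5% CO2, 500 cells per well.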
The nature of test [7]: Quantitative High-Throughput drug screen in 47 multiple myeloma cell lines against the NCATS MIPE library collection: KMM1_JCRB cell viability assay (AID 1918960). Note: nearly all actives have a fitted effect of over 30% in size. Note: potency is the fitted concentration of half-maximal effect. Put shortly:
(§3)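 Myeloma cells at 500 per well in 1536-well format treated with MIPE 4.0 library by pin transfer for 48 h at 37C, 5% CO2. Viability from ATP luminescence (CellTiter-Glo), normalized to DMSO (100%) and media-only (0%) wells.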

A short description of test [8]: Quantitative High-Throughput drug screen in 47 multiple myeloma cell lines against the NCATS MIPE library collection: KHM11_PLB cell viability assay (AID 1918962). Note: nearly all actives have a fitted effect of over 35% in size. Note: potency is the fitted concentration of half-maximal effect. The procedure, abridged:
as §2

The target of test [9] is Glutathione peroxidase 1 (Homo sapiens) (UniProt P07203). Kind of test: Primary qHTS Assay for Inhibitors of Recombinant Selenoprotein Glutathione Peroxidase 1 (GPX1) (AID 1845191). Note: nearly all actives have a fitted effect of over 65% in size. Put shortly:
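Recombinant GPX1 (10 nM final) was preincubated with compound for 30 min at room temperature, then reacted with 1 mM GSH, 0.5 mM CHP, 0.5 mM NADPH and 100 nM glutathione reductase; NADPH fluorescence (340/450 nm) was read at 0 and 15 min.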

The nature of test [10]: Quantitative High-Throughput drug screen in 47 multiple myeloma cell lines against the NCATS MIPE library collection: Delta47_JCRB cell viability assay (AID 1918925; note: nearly all actives have a fitted effect of over 45% in size; note: potency is the fitted concentration of half-maximal effect). The procedure, abridged:
as §1

The nature of test [11]: Quantitative High-Throughput drug screen in 47 multiple myeloma cell lines against the NCATS MIPE library collection: ARP1_JJKsccF8 cell viability assay (AID 1918928; note: nearly all actives have a fitted effect of over 40% in size; note: potency is the fitted concentration of half-maximal effect). Put shortly: as §3
Test [12] in a line: Quantitative High-Throughput drug screen in 47 multiple myeloma cell lines against the NCATS MIPE library collection: Karpas417_ECACC cell viability assay (AID 1918961). Note: potency is the fitted concentration of half-maximal effect. The note with it: Karpas417 myeloma viability, CellTiter-Glo ATP luminescence, 48 h; viability (% of DMSO): at 45.8 µM (top of the series). The procedure, abridged:
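Approved and investigational drugs from MIPE 4.0 were added by pin tool to 500 cells per well. After 48 hours at 37C, ATP-based CellTiter-Glo luminescence indicated remaining viability.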
Background: Cellular ATP, detected with luciferase, serves as a proxy for viable cell number.

Test [13] is described as follows: Quantitative High-Throughput drug screen in 47 multiple myeloma cell lines against the NCATS MIPE library collection: FR4_PLB cell viability assay (AID 1918924; note: nearly all actives have a fitted effect of over 35% in size). Put shortly: as §2

Results filed as inconclusive are left out. Active and inactive are the calls of the source. Calls come from the whole dose curve; as a rule, active = well fitted curve in the direction sought with a large enough effect; inconclusive = small, poorly fitted or top-dose-only effect, or another doubt; inactive = no such curve, though single readings can be large; an effect the other way counts as inactive or inconclusive.

Sequence of Glutathione peroxidase 1 (Homo sapiens) (P07203 whole entry, looked up): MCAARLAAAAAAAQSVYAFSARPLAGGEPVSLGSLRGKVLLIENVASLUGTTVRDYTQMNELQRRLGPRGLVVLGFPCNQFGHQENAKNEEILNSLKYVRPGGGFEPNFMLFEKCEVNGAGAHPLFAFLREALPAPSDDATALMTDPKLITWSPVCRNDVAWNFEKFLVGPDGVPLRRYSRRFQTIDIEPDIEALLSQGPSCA
Sequence of Phospholipid hydroperoxide glutathione peroxidase GPX4 (Homo sapiens) (P36969 whole entry, looked up): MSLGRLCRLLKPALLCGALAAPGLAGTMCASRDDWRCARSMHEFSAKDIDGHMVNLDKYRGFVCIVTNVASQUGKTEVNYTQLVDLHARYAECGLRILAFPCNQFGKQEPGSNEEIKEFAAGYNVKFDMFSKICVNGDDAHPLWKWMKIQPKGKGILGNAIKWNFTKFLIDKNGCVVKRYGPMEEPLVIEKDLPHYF

Regarding `CN(C)CCC=C1c2ccccc2C=Cc2ccccc21`, the result in test [1] was inactive. Also, the Potency result in [2], in test [3], in test [5], in test [6], in test [7] and in test [8] was “inactive” each time. Besides, the Potency in test [4] was 0.0235 µM (active).
With `Cc1ccccc1N1C(=O)c2cc(S(N)(=O)=O)c(Cl)cc2NC1C` (centres undefined), the Potency result in test [9], in test [2], in [10], in [3], in test [4] and in test [11] was “inactive” in each case. Besides, the Potency result in [5], in test [6], in [7] and in [8] was “inactive” each time.
Regarding `Cc1cn([C@H]2C=C[C@@H](CO)O2)c(=O)[nH]c1=O`, the molecule was called inactive in test [1]. Further, the Potency entry in test [2], in test [3], in test [4], in test [11], in test [5] and in [6] was “inactive” in each case. In addition, the Potency entry in test [7] is “inactive”. Besides, in [12], the Potency was 0.0108 µM (active).
As for `O=c1[nH]cc(F)c(=O)[nH]1`, the result in [1] was inactive. The Potency result in [2], in test [3] and in test [6] was “inactive” each time. Moreover, the Potency was 1.87 µM (active) in test [11] and 10.5 µM (active) in test [7].
As to `CC(COc1ccccc1)N(CCCl)Cc1ccccc1` (centres undefined), the Potency entry in test [9], in [2], in test [10], in [4], in test [11] and in test [7] was “inactive” in each case. For the same molecule, the Potency in test [5] was 16.6 µM (active).
On to `CCC1(c2ccccc2)C(=O)NCNC1=O`, for which the Potency result in test [2], in test [13], in test [3], in [11] and in [6] was “inactive” in each case. Also, the Potency in test [10] was 2.96 µM (active); in [4], 10.5 µM (active); in [5] it was 14.8 µM (active); in [8] it was 5.26 µM (active).
As for `COC(=O)Nc1nc2ccc(C(=O)c3cccs3)cc2[nH]1`, in test [1], the molecule was classed as inactive. For the same molecule, the Potency entry in [2] is “inactive”. Moreover, the Potency in test [4] was 0.001 µM (active); in test [11], 0.0042 µM (active); in test [5] it was 0.001 µM (active); in test [6], 0.0017 µM (active); in test [7] it was 0.001 µM (active).
Take `CC1(CN2CCC(n3c(=O)[nH]c4ccccc43)CC2)OCc2ccccc2-n2cccc21` (centres undefined): the Potency entry in [9], in [2], in test [11], in [5], in test [6] and in [7] was “inactive” throughout. For the same molecule, the Potency result in test [8] is “inactive”.
In the case of `O=c1c(-c2ccc(O)cc2)coc2cc(O)cc(O)c12`, the molecule was classed as inactive in test [1]. The Potency entry in test [2], in test [10], in test [3], in [6] and in test [8] was “inactive” in each case. Besides, the Potency in test [4] was 16.6 µM (active); in test [5] it was 14.8 µM (active).
With `NC(CO)C(=O)NNCc1ccc(O)c(O)c1O` (centres undefined), the outcome in test [1] was inactive. For the same molecule, the Potency entry in [2], in test [10], in test [4], in test [5], in test [6] and in [8] was “inactive” each time. Also, the Potency in [11] was 23.5 µM (active).
